Results reported in PubChem BioAssay (NCI).
Compounds without any hit were thinned out: in the full panel of roughly 79,000, 15% have a hit. Calls of active or inactive are those of the source. Cut-off read from the data, not from the text of the source: active = growth inhibition above about 70%; inactive = the rest.

How the values were obtained:
[1] = NCI Yeast Anticancer Drug Screen. Data for the rad50 strain (AID 155);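 note: 0% = growth of vehicle-only cultures of the same strain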; details: S. cerevisiae rad50 strain growth inhibition, hits give high values
Method in brief: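 Readout: growth inhibition relative to vehicle-treated cultures. Compound exposure was carried out in a genetically defined yeast strain deficient in DNA damage repair.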

[2] = NCI Yeast Anticancer Drug Screen. Data for the mec2-1 strain (AID 157); details: S. cerevisiae mec2-1 strain, hits give high values
Method in brief: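 Test agents were screened against the mec2-1 yeast strain, with defined DNA repair or cell cycle alteration. Growth was scored as inhibition against vehicle-only controls.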

[3] = NCI Yeast Anticancer Drug Screen. Data for the sgs1 mgt1 strain (AID 161);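 note: 0% = growth of cultures given vehicle only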; details: S. cerevisiae sgs1 mgt1 strain, hits give high values
Method in brief: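 Read-out: growth inhibition vs vehicle controls. Cells: mutant yeast strain deficient in DNA damage repair.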

[4] = NCI Yeast Anticancer Drug Screen. Data for the cln2 rad14 strain (AID 165);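 note: 0% = growth equal to vehicle treated cultures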; details: S. cerevisiae cln2 rad14 strain, hits give high values
Method in brief: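 Growth of compound-exposed yeast (cln2 rad14 genotype) measured and expressed as inhibition relative to vehicle.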

[5] = NCI Yeast Anticancer Drug Screen. Data for the bub3 strain (AID 167); details: S. cerevisiae bub3 mutant strain, hits give high values
Method in brief: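 Readout: yeast growth inhibition, expressed relative to vehicle-only wells. The test organism is a mutant strain from a panel with lesions in DNA repair or checkpoint genes.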

[6] = NCI Yeast Anticancer Drug Screen. Data for the mlh1 rad18 strain (AID 175); details: S. cerevisiae mlh1 rad18 strain growth inhibition, hits give high values
Method in brief: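 In this whole-cell yeast screen, a strain with altered DNA damage repair is challenged with compound, and its growth is measured against matched vehicle-treated controls.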

[7] = at 5.0 µM (retest, dose inferred, filed as 0.5)
[8] = at 50.0 µM (retest, dose inferred, filed as 5.0)

Measured: growth inhibition

Oc1ccc(Br)cc1C=Nc1c(NC2CCCCC2)oc2ccc(Br)cc12
inactive: [1]; [7] -4% | [1]; [8] 9% | [1]; at 50.0 µM -9.35% | [2]; [7] 3% | [2]; [8] -2% | [2]; at 50.0 µM 39.4% | [3]; [7] 11% | [3]; [8] 22% | [3]; at 50.0 µM 41.8% | [4]; [7] -18% | [4]; [8] 0% | [4]; at 50.0 µM 37% | [5]; [7] -12% | [5]; [8] 43% | [5]; at 50.0 µM 53.4% | [6]; [7] -4% | [6]; [8] 29% | [6]; at 50.0 µM 50.5%

COc1ccc(Br)c2c1CC(C(=O)O)CC2 (configuration not stated)
inactive: [1]; [7] -29% | [1]; [8] -23% | [1]; at 50.0 µM 8% | [2]; [7] -26% | [2]; [8] 26% | [2]; at 50.0 µM 4.05% | [3]; [7] -33% | [3]; [8] -22% | [3]; at 50.0 µM -10.1% | [4]; [7] 6% | [4]; [8] 6% | [4]; at 50.0 µM -17.2% | [5]; [7] -13% | [5]; [8] 13% | [5]; at 50.0 µM 11.9% | [6]; [7] -20% | [6]; [8] -19% | [6]; at 50.0 µM 2.8%

C[CH2][Sn]([CH2]C)([O]C(=O)c1cc(OC)c(OC)c(OC)c1)[O][Sn]([CH2]C)([CH2]C)[O]C(=O)c1cc(OC)c(OC)c(OC)c1
active: [1]; [8] 79% | [2]; [8] 91% | [3]; [8] 85% | [5]; [8] 94% | [6]; [8] 85%
inactive: [1]; [7] 33% | [1]; at 50.0 µM 1.2% | [2]; [7] 30% | [2]; at 50.0 µM 12.7% | [3]; [7] 31% | [3]; at 50.0 µM 23.6% | [4]; [7] 8% | [4]; [8] 61% | [4]; at 50.0 µM 21.9% | [5]; [7] 36% | [5]; at 50.0 µM 9.15% | [6]; [7] 27% | [6]; at 50.0 µM 61%

CC(C)CC(N)C(=O)NNc1ccccc1 (configuration not stated)
inactive: [1]; [7] 29% | [2]; [7] 23% | [3]; [7] 30% | [4]; [7] 19% | [5]; [7] 37%
active: [1]; [8] 94% | [1]; at 50.0 µM 96.8% | [2]; [8] 96% | [2]; at 50.0 µM 84.2% | [3]; [8] 97% | [3]; at 50.0 µM 88.6% | [4]; [8] 83% | [4]; at 50.0 µM 94.2% | [5]; [8] 96% | [5]; at 50.0 µM 97.5% | [6]; [7] 72% | [6]; [8] 99% | [6]; at 50.0 µM 98%
